# Shown are actives, neighbours in structure and some others; about 6.8% of the full set was active somewhere.
# SW480 rerep: A quantitative high throughput screen for small molecules that induce DNA re-replication in SW480 colon adenocarcinoma cells; SW480 DNA re-replication, Hoechst DNA content imaging, 48 h; Potency, µM (highest dose often 46.1 µM), actives largely listed as activators; 340,000 compounds, 1.8% hits; AID 624297, 2012; further: nearly all actives have a fitted effect of over 55% in size
#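 Image-based read-out: total Hoechst fluorescence of nuclei (405 nm excitation, 500-530 nm emission), with hits raising the fraction of high-intensity nuclei. SW480 colon cells incubated 48 hr with compounds at 37 C.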
# KB-V1 cytotox: qHTS assay for MDR1-selective chemotherapeutics: Primary screen using the drug-selected MDR subline cells KB-V1 | KB-V1 MDR cells viability, CellTiter-Glo, 72 h | Potency, µM (titrated, usually from 46.1 µM), hits mostly cytotoxic | 400,000 compounds, 3.4% hits | AID 1347076, 2019; further: nearly all actives have a fitted effect of over 60% in size
#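 Cells of the MDR subline KB-V1 are plated, dosed with compound at multiple concentrations, and incubated 72 h at 37 degrees C; CellTiter-Glo is then added and luminescence read after 10 min.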
# PINK1 expr mod: A Quantitative High throughput Screen to Identify Chemical Modulators of PINK1 Expression. 410,000 compounds, 0.2% hits. Potency, µM (series often up to 76.6 µM), actives largely listed as activators. PINK1 immunofluorescence, high-content cytometry, 24 h; active means well fitted activation curve with a large enough effect; inconclusive means small, poorly fitted or top-dose-only effect; cell line not stated here; further: nearly all actives have a fitted effect of over 65% in size
#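 Decision-based qHTS: stable cells, 24 h exposure to five compound concentrations, CCCP as control. Fixed cells stained for PINK1 plus nuclear, mitochondrial and cell markers, cytometer read.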
# KB-3-1 tox: qHTS assay for MDR1-selective chemotherapeutics: Primary screen using the parental adenocarcinoma cell KB-3-1 | 400,000 compounds, 1.4% hits | KB-3-1 viability, CellTiter-Glo ATP luminescence, 72 h | Potency, µM (top dose mostly 46.1 µM), actives largely listed as cytotoxic; further: nearly all actives have a fitted effect of over 60% in size
#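 Cytotoxicity measured as CellTiter-Glo luminescence after 72 h at 37 C. Compound titrations were pinned onto drug-naive KB-3-1 parental adenocarcinoma cells grown in DMEM with 10% FBS, and normalized data fitted to concentration-response curves.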
# PTAP TSG101 blk: qHTS Assay for Iinhibitors of HIV-1 Budding by Blocking the Interaction of PTAP/TSG101. Potency, µM (doses to about 115 µM), most hits filed as inhibitors. Fluorescence polarization, FITC-PTAP peptide / Tsg101 binding. 340,000 tested, under 10 active. AID 493005, 2010; active means well fitted inhibition curve with a large enough effect in the main read-out, with a control signal flat, not every such curve was filed as active; inconclusive means small, poorly fitted or top-dose-only effect, or effect the other way, or a change in a side signal; inactive means no such curve, though single readings can be large or run the other way
# Target sequence (Q99816 whole entry, looked up): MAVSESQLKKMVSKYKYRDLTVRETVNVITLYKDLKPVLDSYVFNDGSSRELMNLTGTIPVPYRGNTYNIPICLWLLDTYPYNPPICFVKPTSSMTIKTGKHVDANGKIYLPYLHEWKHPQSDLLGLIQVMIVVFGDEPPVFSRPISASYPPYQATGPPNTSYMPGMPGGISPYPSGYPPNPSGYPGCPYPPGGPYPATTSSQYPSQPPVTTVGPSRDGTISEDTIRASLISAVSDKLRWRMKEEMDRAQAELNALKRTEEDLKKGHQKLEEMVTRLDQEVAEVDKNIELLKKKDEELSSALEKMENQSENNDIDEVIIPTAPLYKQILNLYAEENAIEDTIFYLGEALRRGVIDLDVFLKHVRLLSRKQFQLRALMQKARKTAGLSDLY
#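 Tsg101 binding domain (10 uM final) was mixed with compound and a FITC-labeled PTAP peptide (50 nM final) in HEPES pH 7.5 buffer with NaCl, Tween 20, EDTA and TCEP; fluorescence polarization was read after 20 min at r.t.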
# MCF10A rerep: A quantitative high throughput screen for small molecules that induce DNA re-replication in MCF 10a normal breast cells; MCF 10A DNA re-replication, Hoechst nuclear intensity, 48 h; Potency, µM (highest dose often 46.1 µM), usual class: activators; 350,000 compounds, 2.9% hits; AID 624296, 2012; further: nearly all actives have a fitted effect of over 50% in size
# A number is an active result; i = inactive; ? = inconclusive; nt = no result given; [ ] = dose if it differs, or a comment. Unless noted, the call rests on the fitted dose curve; in most records, active means well fitted curve in the direction sought with a large enough effect; inconclusive means small, poorly fitted or top-dose-only effect, or another doubt; inactive means no such curve, though single readings can be large; an effect the other way counts as inactive or inconclusive.
SMILES,SW480 rerep,KB-V1 cytotox,PINK1 expr mod,KB-3-1 tox,PTAP TSG101 blk,MCF10A rerep
O=C1NC(=O)C(=Cc2ccccc2OCCOc2ccc([N+](=O)[O-])cc2)C(=O)N1,?,i,i,i,i,18.4µM
C1=CC2C3C=CC(C3)C2C1 (stereo not drawn),?,i,i,i,i,i
CCOC(=O)C1CCN(/C=C2/C(=O)NC(=O)N(c3ccc(OCC)cc3)C2=O)CC1,i,i,nt,i,i,5.8µM
O=C(CN1CC=C(c2ccccc2)CC1)Nc1c(Cl)cccc1Cl,i,i,i,i,i,i
Cc1cccc(N2CCN(C(=O)CCNS(=O)(=O)c3ccc4c(c3)oc(=O)n4C)CC2)c1C,?,?,i,?,i,?
COc1cc2c(cc1OC)C(C(=O)NCCC(C)C)C1CCCCN1C2=O (stereo not drawn),i,?,i,i,i,i
COP(=O)(OC)OC=C(Cl)Cl,13µM,nt,nt,nt,nt,12µM
OC(CN1CC=C(c2ccccc2)CC1)c1ccccc1 (stereo not drawn),i,i,i,i,i,i
COc1ccc(CNc2oc(-c3cccc4ccccc34)nc2P(=O)(OC)OC)cc1,18µM,i,i,i,i,21µM
FC(F)(F)c1ccccc1CNCCc1c[nH]c2ccccc12,?,i,i,i,i,10.3µM
C[CH2][Hg][S]c1ccccc1C(=O)O,6µM,21µM,i,5.2µM,i,0.92µM
Nc1ncnc2c1ccn2[C@@H]1O[C@H](CO)[C@@H](O)[C@H]1O,?,0.206µM,i,0.184µM,i,?
CC(=O)N1CCCc2cc(S(=O)(=O)N3CCCC(C(=O)Nc4cccc(F)c4)C3)ccc21 (stereo not drawn),i,i,i,?,i,i
Cn1cc(/C=C(\C(=O)O)C(C(=O)O)=C2CCCCC2)c2ccccc21,i,i,i,i,i,i
C[C@H](NC(C)(C)C)C(=O)c1cccc(Cl)c1,i,nt,nt,nt,nt,i
COc1c(C)cc(C(=O)C2CCCN(Cc3cccc(O)c3)C2)cc1C (stereo not drawn),i,i,i,i,i,6.51µM
c1csc(CN2CC[C@@]3(CCCNC3)C2)n1,nt,nt,i,nt,nt,nt
CCCOP(=O)(OCCC)c1nc(-c2ccccc2)oc1NCc1ccccc1,15µM,?,i,i,i,?
C[C@H]1CCCC(=O)CCC/C=C/c2cc(O)cc(O)c2C(=O)O1,i,16.4µM,i,i,i,i
CC(C)CCOP(=O)(c1ccc(N(C)C)cc1)C(O)c1c(Cl)cccc1Cl (stereo not drawn),i,i,i,i,i,?
C[C@]12CC[C@@H]3c4ccc(O)cc4C(=O)C[C@H]3[C@@H]1CC[C@@H]2O,i,?,i,i,i,i
Cc1ccnc(NS(=O)(=O)c2cc([N+](=O)[O-])ccc2C)c1,?,i,i,i,i,i
c1ccc(CCN2CCCC2)cc1,nt,i,nt,i,nt,nt
COc1ccc(CC(=O)N2CCN(C)CC2)cc1,i,i,i,i,nt,i
Fc1ccc(C[n+]2c(-c3ccccc3)cc(-c3ccccc3)cc2-c2ccccc2)cc1,i,i,?,16.4µM,i,i
Oc1ccc(-[n+]2c(-c3ccccc3)cc(-c3ccccc3)cc2-c2ccccc2)cc1,i,i,?,i,i,?
CC1CC[C@@]2(NC1)OC1CC3C4CC[C@@H]5CC(O)CC[C@@]5(C)C4CC[C@]3(C)C1C2C (stereo partly drawn),i,nt,nt,nt,nt,i
CCC(=NCCc1c[nH]c2ccccc12)c1c(O)n(-c2ccc(C)cc2)c(=O)[nH]c1=O,?,21µM,i,i,i,?
CN(C)C(=O)Oc1ccc(-c2cn3cc(C(F)(F)F)ccc3n2)cc1,?,i,i,i,i,i

# Assay outcomes deposited in PubChem by National Center for Advancing Translational Sciences (NCATS).
